According to the supplement of paper PMC10849652:
About 7,900 targets were measured; listed, in parts, are those with a hit and a random draw of the rest. About 0.6% of all pairs of compound and target were hits. Unmarked numbers belong to inactive results.

Key:
Experiment in all cases: log2 fold change, soluble protein after heating vs DMSO (PISA); higher = thermal stabilisation; K562 cells, 10 uM, 30 min; active = over 0.2 and 3.5 SD of the protein, either way, in both replicates (recomputed)
[1] = molecular target: ZC3H8 (UniProt Q8N5P1)
Method in brief: (§1)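 Soluble protein was quantified by TMTpro 16plex LC-MS/MS after channel sums were equalised. It was obtained as the supernatant after 21,000xg for 90 min from pooled aliquots of K562 cells (2×10^6 cells/mL, 10 μM compound, 30 min) heated for 3 min across 48°C-58°C and extracted in PBS with 0.5% NP-40 at 4°C. Thermal stability values are relative to control samples and come from duplicates. They are given as log2 fold changes.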

[2] = molecular target: ZC3HC1 (UniProt Q86WB0)
Method in brief: as §1

[3] = molecular target: ZCCHC9 (UniProt Q8N567)
Method in brief: as §1

[4] = molecular target: ZDHHC17 (UniProt Q8IUH5)
Method in brief: as §1

[5] = molecular target: ZDHHC20 (UniProt Q5W0Z9)
Method in brief: as §1

[6] = molecular target: ZDHHC5 (UniProt Q9C0B5)
Method in brief: as §1

[7] = molecular target: ZDHHC6 (UniProt Q9H6R6)
Method in brief: as §1

[8] = molecular target: ZDHHC7 isoform 2 (UniProt Q9NXF8)
Method in brief: as §1

[9] = molecular target: ZDHHC8 isoform 3 (UniProt Q9ULC8)
Method in brief: as §1

Chain of ZDHHC17 (Q8IUH5 whole entry, looked up): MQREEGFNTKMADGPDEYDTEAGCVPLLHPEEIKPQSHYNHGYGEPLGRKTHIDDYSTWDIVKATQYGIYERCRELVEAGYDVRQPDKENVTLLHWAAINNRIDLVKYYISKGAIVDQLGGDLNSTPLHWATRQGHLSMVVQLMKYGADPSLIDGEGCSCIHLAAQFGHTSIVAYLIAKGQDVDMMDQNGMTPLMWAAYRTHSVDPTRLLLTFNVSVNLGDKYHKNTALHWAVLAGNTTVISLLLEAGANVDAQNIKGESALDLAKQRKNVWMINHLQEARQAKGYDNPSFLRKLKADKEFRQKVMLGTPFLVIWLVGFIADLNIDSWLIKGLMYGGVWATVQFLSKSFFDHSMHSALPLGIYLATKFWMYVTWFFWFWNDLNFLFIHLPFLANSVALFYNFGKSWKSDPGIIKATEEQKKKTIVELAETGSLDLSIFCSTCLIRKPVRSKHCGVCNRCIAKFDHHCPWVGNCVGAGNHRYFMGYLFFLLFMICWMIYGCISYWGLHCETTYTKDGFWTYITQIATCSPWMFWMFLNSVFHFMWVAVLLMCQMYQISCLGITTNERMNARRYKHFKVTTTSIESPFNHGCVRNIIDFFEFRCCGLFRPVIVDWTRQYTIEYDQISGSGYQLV
Chain of ZDHHC8 isoform 3 (Q9ULC8 whole entry, looked up, canonical isoform): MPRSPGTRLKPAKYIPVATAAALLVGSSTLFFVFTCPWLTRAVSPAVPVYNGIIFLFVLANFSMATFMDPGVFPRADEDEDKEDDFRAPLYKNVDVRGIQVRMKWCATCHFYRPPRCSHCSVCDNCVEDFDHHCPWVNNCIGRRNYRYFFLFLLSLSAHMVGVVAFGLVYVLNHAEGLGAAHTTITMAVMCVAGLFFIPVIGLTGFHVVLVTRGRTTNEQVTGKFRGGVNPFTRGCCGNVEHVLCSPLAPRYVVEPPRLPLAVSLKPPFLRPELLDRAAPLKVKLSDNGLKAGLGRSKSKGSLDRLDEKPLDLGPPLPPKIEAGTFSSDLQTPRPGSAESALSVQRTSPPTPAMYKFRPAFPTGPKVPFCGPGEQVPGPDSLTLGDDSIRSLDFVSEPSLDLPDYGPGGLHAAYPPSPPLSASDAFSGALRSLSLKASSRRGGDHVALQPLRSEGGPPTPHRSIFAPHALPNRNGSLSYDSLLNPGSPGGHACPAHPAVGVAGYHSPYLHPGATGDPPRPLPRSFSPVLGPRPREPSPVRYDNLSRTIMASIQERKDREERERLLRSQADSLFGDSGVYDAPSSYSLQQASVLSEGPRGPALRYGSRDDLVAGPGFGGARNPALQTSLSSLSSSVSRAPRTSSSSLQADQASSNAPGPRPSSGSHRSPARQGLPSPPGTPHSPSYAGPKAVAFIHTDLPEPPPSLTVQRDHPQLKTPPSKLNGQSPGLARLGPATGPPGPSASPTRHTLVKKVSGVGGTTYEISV
Chain of ZDHHC6 (Q9H6R6 whole entry, looked up): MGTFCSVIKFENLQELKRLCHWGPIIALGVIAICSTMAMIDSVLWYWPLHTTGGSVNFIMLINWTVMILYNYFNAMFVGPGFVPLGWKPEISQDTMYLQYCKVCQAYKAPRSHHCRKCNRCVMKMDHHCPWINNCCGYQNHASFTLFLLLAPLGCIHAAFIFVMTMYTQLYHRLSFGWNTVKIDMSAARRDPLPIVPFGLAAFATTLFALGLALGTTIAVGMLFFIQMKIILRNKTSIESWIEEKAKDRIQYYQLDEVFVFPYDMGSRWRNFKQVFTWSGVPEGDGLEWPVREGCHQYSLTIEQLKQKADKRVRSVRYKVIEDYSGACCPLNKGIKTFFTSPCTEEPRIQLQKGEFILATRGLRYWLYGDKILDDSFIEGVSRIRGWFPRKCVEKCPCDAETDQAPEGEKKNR
Chain of ZC3HC1 (Q86WB0 whole entry, looked up): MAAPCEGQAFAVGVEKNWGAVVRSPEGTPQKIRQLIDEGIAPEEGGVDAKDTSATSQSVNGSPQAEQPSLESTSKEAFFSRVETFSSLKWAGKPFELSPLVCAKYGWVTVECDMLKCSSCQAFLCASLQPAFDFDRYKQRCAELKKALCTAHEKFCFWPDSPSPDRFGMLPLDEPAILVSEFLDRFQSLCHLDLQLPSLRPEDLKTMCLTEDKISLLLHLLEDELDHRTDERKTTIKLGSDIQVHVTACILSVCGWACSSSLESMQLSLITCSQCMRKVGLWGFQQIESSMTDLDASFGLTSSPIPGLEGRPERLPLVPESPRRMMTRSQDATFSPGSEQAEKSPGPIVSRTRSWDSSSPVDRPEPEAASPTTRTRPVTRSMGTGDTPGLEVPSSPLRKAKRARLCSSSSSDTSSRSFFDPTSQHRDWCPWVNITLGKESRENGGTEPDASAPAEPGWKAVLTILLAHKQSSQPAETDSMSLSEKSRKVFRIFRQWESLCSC
Chain of ZCCHC9 (Q8N567 whole entry, looked up): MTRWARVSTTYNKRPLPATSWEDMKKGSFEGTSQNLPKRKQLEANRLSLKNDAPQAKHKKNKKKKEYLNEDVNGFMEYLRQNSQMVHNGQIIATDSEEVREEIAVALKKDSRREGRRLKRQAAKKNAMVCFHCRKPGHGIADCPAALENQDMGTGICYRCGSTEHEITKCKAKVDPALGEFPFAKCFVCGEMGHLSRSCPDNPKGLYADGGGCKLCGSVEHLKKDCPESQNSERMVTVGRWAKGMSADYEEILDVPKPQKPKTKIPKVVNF
Chain of ZDHHC7 isoform 2 (Q9NXF8 whole entry, looked up, canonical isoform): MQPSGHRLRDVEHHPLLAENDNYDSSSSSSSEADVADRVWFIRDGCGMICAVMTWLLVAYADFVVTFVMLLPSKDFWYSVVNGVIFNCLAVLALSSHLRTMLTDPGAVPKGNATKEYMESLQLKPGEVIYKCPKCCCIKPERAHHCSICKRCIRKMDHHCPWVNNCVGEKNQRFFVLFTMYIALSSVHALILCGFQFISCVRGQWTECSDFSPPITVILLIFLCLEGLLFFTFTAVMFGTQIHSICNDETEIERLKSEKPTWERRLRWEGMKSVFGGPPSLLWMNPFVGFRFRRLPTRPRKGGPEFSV
Chain of ZDHHC20 (Q5W0Z9 whole entry, looked up): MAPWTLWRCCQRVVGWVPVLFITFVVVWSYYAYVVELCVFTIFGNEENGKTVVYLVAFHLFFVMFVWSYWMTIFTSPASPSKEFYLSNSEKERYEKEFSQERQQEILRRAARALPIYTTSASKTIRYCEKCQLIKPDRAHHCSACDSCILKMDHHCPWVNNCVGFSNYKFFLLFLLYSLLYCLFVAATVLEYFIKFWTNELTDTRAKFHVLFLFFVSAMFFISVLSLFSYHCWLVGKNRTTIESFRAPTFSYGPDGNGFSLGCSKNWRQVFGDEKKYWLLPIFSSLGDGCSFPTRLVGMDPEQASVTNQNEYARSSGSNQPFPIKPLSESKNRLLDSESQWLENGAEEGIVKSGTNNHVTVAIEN
Chain of ZC3H8 (Q8N5P1 whole entry, looked up): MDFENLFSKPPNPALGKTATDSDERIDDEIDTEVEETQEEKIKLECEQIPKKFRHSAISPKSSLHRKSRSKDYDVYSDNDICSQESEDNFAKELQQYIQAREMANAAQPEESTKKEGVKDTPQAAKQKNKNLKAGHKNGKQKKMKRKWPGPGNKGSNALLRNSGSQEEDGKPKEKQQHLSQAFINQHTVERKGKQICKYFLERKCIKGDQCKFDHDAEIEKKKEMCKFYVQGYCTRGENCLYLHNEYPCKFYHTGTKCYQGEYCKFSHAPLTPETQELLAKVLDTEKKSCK
Chain of ZDHHC5 (Q9C0B5 whole entry, looked up): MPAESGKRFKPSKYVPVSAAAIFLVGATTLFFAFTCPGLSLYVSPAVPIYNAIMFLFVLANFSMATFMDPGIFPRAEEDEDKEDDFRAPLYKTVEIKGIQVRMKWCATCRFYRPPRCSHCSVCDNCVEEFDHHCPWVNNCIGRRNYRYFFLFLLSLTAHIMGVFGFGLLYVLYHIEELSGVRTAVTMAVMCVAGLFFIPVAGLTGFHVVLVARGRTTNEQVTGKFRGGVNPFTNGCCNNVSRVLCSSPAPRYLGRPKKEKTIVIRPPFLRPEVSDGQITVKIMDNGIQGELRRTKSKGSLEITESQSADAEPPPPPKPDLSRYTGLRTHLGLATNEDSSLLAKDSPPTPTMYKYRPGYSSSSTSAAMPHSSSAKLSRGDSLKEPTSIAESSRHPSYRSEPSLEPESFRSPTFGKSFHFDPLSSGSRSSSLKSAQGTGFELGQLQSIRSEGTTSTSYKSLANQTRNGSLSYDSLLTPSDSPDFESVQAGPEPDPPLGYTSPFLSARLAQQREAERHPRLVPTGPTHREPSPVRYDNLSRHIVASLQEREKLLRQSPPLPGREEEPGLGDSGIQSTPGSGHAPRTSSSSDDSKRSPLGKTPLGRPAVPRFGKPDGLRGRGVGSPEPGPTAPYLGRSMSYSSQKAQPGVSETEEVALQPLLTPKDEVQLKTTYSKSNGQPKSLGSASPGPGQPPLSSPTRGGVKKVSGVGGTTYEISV

Row | SMILES | log2 fold change [1] | log2 fold change [2] | log2 fold change [3] | log2 fold change [4] | log2 fold change [5] | log2 fold change [6] | log2 fold change [7] | log2 fold change [8] | log2 fold change [9]
1 | CC(C)(O)CC(=O)NCCn1ccc2ncnc(Nc3ccc(Oc4cccc(C(F)(F)F)c4)c(Cl)c3)c21 | 0.064 | -0.179 | 0.166 | 0.062 | -0.082 | 0.033 | -0.932 (active) | -0.026 | 0.486 (active)
2 | CCn1c(C(=O)N(C2CC2)C2CC2)cc2c3c(ncn3C)c(Nc3cc(C)n(C)n3)nc21 | -0.034 | -0.059 | 0.003 | -0.061 | -0.023 | -0.012 |  | 0.011 | 
3 | Cn1cc(-c2ccc3c(c2)CCN3C(=O)Cc2cccc(C(F)(F)F)c2)c2c(N)ncnc21 | -0.084 | 0.014 | -0.074 | 0.018 | -0.036 | -0.02 |  | -0.088 | 
4 | Cc1ccc(NC(=O)c2cccc(N(C)C)c2)cc1NC(=O)c1ccc(O)cc1 | 0.03 | -0.209 | 0.062 | 0.01 | 0.085 | -0.007 |  | 0.014 | 
5 | CCN(CC)Cc1ccc2cc(COC(=O)Nc3ccc(C(=O)NO)cc3)ccc2c1 [givinostat] | -0.106 | 0.031 | 0.038 | 0.113 | -0.167 | -0.001 |  | 0.011 | 
6 | CCCS(=O)(=O)Nc1ccc(F)c(C(=O)c2c[nH]c3ncc(Cl)cc23)c1F | -0.138 | 0.189 | -0.177 | -0.016 | 0.138 | -0.009 | -0.048 | 0.014 | 
7 | CC[C@H](C)[C@H](NC(=O)[C@H]([C@@H](C)CC)N(C)C(C)=O)C(=O)N[C@H](C(=O)N[C@@H](CC(C)C)C(=O)[C@@]1(C)CO1)[C@@H](C)O [epoxomicin] | -0.107 | 0.1 | -0.303 | -0.044 | -0.102 | -0.083 | -0.052 | 0.124 | -0.037
8 | O=C1c2ccccc2-c2n[nH]c3cccc1c23 | -0.001 | -0.032 | -0.009 | -0.021 | -0.044 | -0.054 |  | 0.01 | 
9 | O=C1NC(=O)C(c2cnc3ccccn23)=C1c1cn2c3c(cc(F)cc13)CN(C(=O)N1CCCCC1)CC2 | 0 | -0.132 | 0.229 | 0.043 | 0.079 | -0.014 | 0.089 | -0.021 | 0.029
10 | CC(C)(C)Cn1c(N)nc2ccc(-c3[nH]c(C(C)(C)C)nc3-c3ccc(F)cc3)nc21 [ralimetinib] | 0.047 | 0.035 | 0.017 | -0.099 | -0.187 | -0.001 |  | -0.033 | 
11 | CC(C)c1cnn2c(NCc3ccccc3)cc(NCCCCCCN)nc12 | 0.177 | -0.151 | 0.004 | -0.061 | -0.229 | 0.007 |  | -0.008 | 
12 | CCCCN(Cc1ccc(C(=O)NO)cc1)C(=O)Nc1ccccc1 [Nexturastat A] | 0.106 | -0.106 | 0.311 | -0.086 | -0.149 | -0.001 | -0.06 | 0.052 | -0.151
13 | Cc1ccc(C(=O)N(CCCN)[C@@H](c2nc3cc(Cl)ccc3c(=O)n2Cc2ccccc2)C(C)C)cc1 [ispinesib] | -0.016 | -0.027 | -0.353 | 0.023 | -0.076 | -0.035 |  | 0.126 | 
14 | NC(=O)c1ccc2nc(-c3ccc(Oc4ccc(Cl)cc4)cc3)[nH]c2c1 | 0.027 | -0.034 | 0.025 | -0.046 | 0.14 | 0.027 |  | 0.022 | 
